# Bioassay records: PubChem BioAssay, National Center for Advancing Translational Sciences (NCATS)
# Shown are actives, neighbours in structure and some others; about 6.2% of the full set was active somewhere.
# ATXN2 expr inh – reduces ATXN2 reporter expression in HEK-293 cells | HEK-293 ATXN2-luciferase reporter, luminescence, 24 h | Potency, µM (titrated, usually from 57 µM), inactives show at the highest dose activity change, negative = inhibition, usual class: inhibitors | 360,000 compounds, 0.72% hits; note: % is set by controls: 0 for no effect and ±100 for the full control effect; nearly all actives have a fitted effect of over 55% in size
#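 ATXN2-luciferase reporter cells (luciferase flanked by upstream and downstream ATXN2 gene portions) were treated 24 h at 37 °C with compounds at up to 57 uM. SteadyGlo luminescence gave expression; GF-AFC fluorescence gave viability.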
# KB-3-1 tox – KB-3-1 parental cell cytotoxicity. KB-3-1 viability, CellTiter-Glo ATP luminescence, 72 h. Potency, µM (titrated, usually from 46.1 µM), hits mostly cytotoxic. 400,000 compounds, 1.4% hits. AID 1347075; note: % is set by controls: 0 for no effect and ±100 for the full control effect; nearly all actives have a fitted effect of over 60% in size
#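 Here the drug-naive KB-3-1 line serves as comparator for MDR sub-line selectivity; cells received compound titrations, 72 h at 37 °C, then CellTiter-Glo readout.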
# HT1080NT lethal – kills 2HG-producing HT-1080-NT fibrosarcoma cells; HT-1080-NT fibrosarcoma viability, CellTiter-Glo ATP luminescence, 48 h; Potency, µM (top dose mostly 46.1 µM), without a hit: at the highest dose activity, negative = less viability, actives largely listed as cytotoxic; 360,000 compounds, 1.6% hits;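 note: NT is the 2HG producing partner of a matched IDH1 knockdown line; 0% = DMSO-treated cells and -100% = media-only wells without cells; nearly all actives have a fitted effect of over 55% in size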
#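 A 48-hour cytotoxicity screen used HT-1080-NT cells plated 2 hours before compound delivery. ATP-based CellTiter-Glo luminescence measured viability, normalized to DMSO and no-cell controls.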
# HT1080 IDH1KD tx – toxicity to HT-1080 IDH1 knockdown cells (counter line); 360,000 compounds, 2% hits; Potency, µM (series often up to 46.1 µM), for inactives: top-dose activity, negative = toxicity, most hits filed as cytotoxic; HT-1080 IDH1 knockdown viability, ATP luminescence, 48 h;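 note: 0% = DMSO wells and -100% = cell-free medium wells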
#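 % activity derives from luminescence (CellTiter-Glo), normalised to DMSO and no-cell wells. HT-1080-IDH1KD cells, 750/well, had 48 h compound exposure at 37 °C.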
# ATXN viability – cell viability loss in ATXN counter-screen. S2 cells (HEK-293 line with an ATXN2-luciferase reporter) viability, CellTiter-Fluor protease fluorescence, 24 h. Potency, µM (titrated, usually from 56.7 µM), most hits filed as cytotoxic. 400,000 compounds, 0.49% hits. AID 651635; note: nearly all actives have a fitted effect of over 40% in size
# KB-V1 cytotox – KB-V1 MDR subline cytotoxicity | 400,000 compounds, 3.4% hits | AID 1347076 | Potency, µM (doses to about 46.1 µM), usual class: cytotoxic | KB-V1 MDR cells viability, CellTiter-Glo, 72 h; note: % is set by controls: 0 for no effect and ±100 for the full control effect; nearly all actives have a fitted effect of over 60% in size
#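 KB-V1 MDR subline cells in DMEM (phenol-red free, 10% FBS) exposed to compounds in qHTS concentration series for 72 h at 37 degrees C. Viability read by CellTiter-Glo luminescence; concentration-effect curves fitted after normalization and correction.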
# The depositor's hits bear a star; i = inactive; ? = inconclusive; · = no result given; ! = repeats disagree; [ ] = dose if it differs, or a comment. Calls come from the whole dose curve; as a rule, active = well fitted curve in the direction sought with a large enough effect; inconclusive = small, poorly fitted or top-dose-only effect, or another doubt; inactive = no such curve, though single readings can be large; an effect the other way counts as inactive or inconclusive. Potency is the fitted concentration of half-maximal effect.
SMILES,ATXN2 expr inh,KB-3-1 tox,HT1080NT lethal,HT1080 IDH1KD tx,ATXN viability,KB-V1 cytotox
COc1ccccc1C(=O)/C=C/c1ccc(N2CCCCC2)c([N+](=O)[O-])c1,?,?,?,?,·,10µM*
C=CCN(CC=C)Cc1c(O)ccc2c1oc(=O)c1ccccc12,-6%,i,1%,-2%,i,10µM*
CCC(=O)Nc1nc2ccccc2n1Cc1ccccc1Cl,·,?,?,-14%,?,?
COC(=O)c1sc(NC(=O)c2oc3ccccc3c2C)nc1C,55%,i,-1%,-2%,i,i
CC(=O)Nc1cccc(-c2cc(NC(C)=O)c3ncc(-c4ccc(C(C)=O)cc4)n3c2)c1,-13%,i,-22%,-25%,i,i
Cc1ccc2c(=O)n3c(nc2c1)C(Cc1ccccc1)NC(=O)c1cc2ccccc2cc1-3 (stereo not drawn),?,12µM*,6.5µM*,5.8µM*,?,?
Cc1ccc(NNC(=O)CCc2ccccc2)c(C)c1,2%,i,?,26µM*,i,i
O=C1Cc2c([nH]c3ccc([N+](=O)[O-])cc23)-c2ccccc2N1,?,0.82µM*,-10%,2.1µM*,?,?
O=C1c2ccccc2NC(c2cccc(Cl)c2)N1N=C1CCCCCC1 (stereo not drawn),16%,?,15%,8%,i,26µM*
Cc1cc2nc(N3C(=O)CNC3=S)sc2cc1C,?,?,-22%,-16%,?,16µM*
CCn1cc(Cl)c(C(=O)N2N=C(c3ccc4ccccc4c3)CC2c2ccccc2O)n1 (stereo not drawn),18µM*,21µM*,?,?,?,?
O=C1Cc2cc(S(=O)(=O)N3CCN(c4ccc(Br)cc4)CC3)ccc2N1,·,i,·,·,·,i
CCOC(=O)c1c(-c2ccccc2)nc2cc(C)ccn12,54%,i,-23%,?,i,15µM*
COc1ccc(NC(=O)C(NS(=O)(=O)c2ccc3c(c2)CCCC(=O)N3)C(C)C)c(OC)c1 (stereo not drawn),6%,i,·,·,i,i
CC(C)c1ccc(Nc2ncc3c(n2)CCN(C(=O)Nc2ccc(F)c(Cl)c2)C3)cc1,0%,?,?,?,i,18µM*
COc1ccc(NC(=O)c2ccco2)cc1NC(=O)c1cccs1,8%,i,3%,3%,i,8.2µM*
CCCCCCCCNC(=O)/C(C#N)=C/c1ccccc1[N+](=O)[O-],-14%,?,-19%,-17%,i,16µM*
CCc1cccc(CC)c1NC(=O)C1CCC(CNS(=O)(=O)c2cccc3nsnc23)CC1 (stereo not drawn),-9%,i,·,·,i,i
COc1cccc(/C=N/n2c(=S)n(C)c3cc(C)c(C)cc32)c1OC,-1%,i,-3%,-1%,i,16µM*
CCOC(=O)c1ccc(N=C2SC(C(=O)Nc3ccccc3)CC(=O)N2C)cc1 (stereo not drawn),-5%,i,·,·,i,i
COc1cc(C(C[N+](=O)[O-])c2c(C)cc3ccccn23)ccc1O (stereo not drawn),-13%,?,?,9.2µM*,?,?
CCOC(=O)c1cnc2ccc(OCC)cc2c1NCc1cccnc1,11%,?,?,?,i,?
Nc1ccc(/C=C/c2ccnc3ccccc23)c(N)c1,·,i,·,·,·,i
Cc1noc(C)c1COC(=O)c1ccc(N(C)C)cc1,23%[11.3 µM],?,16%,3%,?,4.1µM*
COc1cc(C2Nc3ccc4ncccc4c3C3=C2C(=O)CCC3)cc(OC)c1O (stereo not drawn),-3%,?,16µM*,8.2µM*,?,i
SMILES,ATXN2 expr inh,KB-3-1 tox,HT1080NT lethal,HT1080 IDH1KD tx,ATXN viability,KB-V1 cytotox
Nc1cc([N+](=O)[O-])cc(N)c1N,·,i,·,·,·,i
COC(=O)C1(C(=O)OC)Cc2ccccc2N(S(=O)(=O)c2ccc(C)cc2)C1CC(C)=O (stereo not drawn),·,i,-1%,-7%,·,?
CCc1cc2cc(C)cc(C)c2nc1SCC(=O)N1CCN(C(=O)c2ccco2)CC1,-17%,?,0%,-1%[9.24 µM],?,23µM*
COc1cccc(CNC(=O)C2CCN(S(=O)(=O)c3ccc(F)cc3)CC2)c1,4%,i,-3%,1%,?,23µM*
O=C(O)CSc1nnc(-c2ccccc2)c(-c2ccccc2)n1,0%,i,3%,0%,i,i
CCc1c(C(=O)Nc2ncn(Cc3cccc(C)c3)n2)csc1C,-12%,i,8%,-14%,?,i
COc1ccc(Nc2nc(NCC3CCCO3)c3ccccc3n2)c(OC)c1 (stereo not drawn),-27%[11.3 µM],i,?,?,?,i
CN(C)CCC(=O)N1c2ccccc2Sc2ccc(Cl)cc21,-13%,i,-3%,?,i,i
COc1cc2ccccc2cc1C(=O)O,0%,i,3%,9%,i,i
O=C(Nc1cccc(Cl)c1)c1cc(S(=O)(=O)NCCc2ccc(Cl)cc2)ccc1F,-35%,i,?,29µM*,i,?
CC(C)(Cc1ccc2ccccc2c1)NC[C@@H](O)COc1cccc(Cl)c1C#N,21%,·,·,·,·,·
COc1cc(O)c(C(CC(=O)N2CCC(C)CC2)c2ccc(OC)c(OC)c2)c(OC)c1 (stereo not drawn),·,i,·,·,·,i
COc1ccc(CCNC(=O)C(CC(C)C)N2Cc3ccccc3C2=O)c(OC)c1OC (stereo not drawn),·,i,·,·,·,i
O=S1(=O)N[C@H](Cc2ccccc2)COc2cc(N3CCC[C@@H]3CO)ccc21,19%,21µM*,?,23µM*,i,i
Cc1ccc(CCNC(=O)C2CCCN(C(=O)N(C)C)C2)cc1 (stereo not drawn),12%,i,7%,5%,i,?
Cc1cc(C)c(S(=O)(=O)N2CCCCC2CCNC(=O)C(=O)NCc2ccco2)c(C)c1 (stereo not drawn),?,?,-22%,?,i,?
CN1CCN(c2nc3c(S(=O)(=O)c4ccc(Cl)cc4)nnn3c3ccsc23)CC1,-4%,i,·,·,i,i
